Assay outcomes as filed in PubChem.
D3 antag = antagonists of human D3 dopamine receptor | P35462 | D3R cells, DiscoveRx beta-arrestin luminescence, antagonist mode; hits give low values | max response, negative = inhibition, % | hit rate 2.5% among 360,000 | AID 652054; in the data active = max response below about -50%
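Cells plated overnight at 1500 cells/well, then exposed to library compounds with dopamine controls for 90 minutes at 37 degrees C. DiscoveRx reagent added for 30–60 minutes at room temperature; luminescence read, quantitative HTS format.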
D1 antag = blocks dopamine activation of the human D1 receptor; activity change, negative = inhibition, % at 10 µM; P21728; HEK293 TREx D1 cells, calcium flux, dopamine EC80; hits give low values; hit rate 3.2% among 360,000; AID 504652; in the data active = activity change below about -30%
Target sequence (P21728 whole entry, looked up): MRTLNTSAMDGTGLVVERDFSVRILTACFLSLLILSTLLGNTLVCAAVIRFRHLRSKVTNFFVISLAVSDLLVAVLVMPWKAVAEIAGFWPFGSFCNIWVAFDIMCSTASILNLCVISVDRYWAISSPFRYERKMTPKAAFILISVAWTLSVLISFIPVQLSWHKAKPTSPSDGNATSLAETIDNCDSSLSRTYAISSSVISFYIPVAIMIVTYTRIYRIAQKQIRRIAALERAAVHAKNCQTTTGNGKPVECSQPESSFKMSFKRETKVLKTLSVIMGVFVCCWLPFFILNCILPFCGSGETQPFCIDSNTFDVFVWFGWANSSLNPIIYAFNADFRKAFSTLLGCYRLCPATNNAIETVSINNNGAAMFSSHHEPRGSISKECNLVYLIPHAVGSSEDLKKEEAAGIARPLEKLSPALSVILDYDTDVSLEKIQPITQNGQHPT
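After overnight tetracycline induction at 30 C, force-coupled D1 HEK293 cells took up a no-wash calcium dye at room temperature. Compounds were added and monitored 180 s, and the response to EC80 dopamine was then recorded.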
D1 agonist = human D1 receptor agonism; hit rate 1% among 360,000; P21728; HEK293 T-REx D1 cells, calcium flux, agonist mode; activation, % at 2 µM; in the data active = activation above about 30%
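Tetracycline-induced HEK293 TREx D1 cells, force-coupled to calcium signalling, were dye-loaded with a no-wash calcium kit. Compound was pin-added after a 10 s baseline. Fluorescence was read kinetically at 1 cycle/s for 180 s, with calcium rises flagged as agonism.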
D1 PAM = human D1 dopamine receptor positive modulation | potentiation, % at 10 µM | hit rate 0.036% among 360,000 | HEK293 TREx D1 cells, calcium flux, dopamine EC20 potentiation | P21728; in the data active = potentiation above about 30%
D3 ag = agonists of human D3 dopamine receptor | D3R DiscoveRx beta-arrestin cells, luminescence, 90 min | AID 652048 | hit rate 0.58% among 410,000 | max activation, %; in the data active = max activation above about 30%
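Cells at 1500/well, incubated overnight, then treated with pinned compounds (dopamine as control) for 90 min at 37 degrees C. DiscoveRx reagent added for 30 - 60 minutes at room temperature; luminescence read.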
Numbers stand for hits. Only some compounds are listed: those with a hit (about 6.1% of all), similar ones and a draw of the others.

COc1ccc(NC(C)=O)cc1NC(=O)c1cccc(S(=O)(=O)N2CCc3ccccc32)c1 was read as D3 antag inactive, D1 antag -32, D1 agonist inactive, D1 PAM inactive and D3 ag inactive.
`COc1ccc(COC(=O)c2ccc(Cl)c(S(=O)(=O)N3CC(C)OC(C)C3)c2)cc1` (centres undefined) gave D3 antag inactive, D1 antag inactive, D1 agonist inactive, D1 PAM inactive and D3 ag inactive.
`COc1cc(/C=N/NC(=O)c2cc(-c3ccccc3)nc3ccccc23)ccc1O` gave D3 antag inactive, D1 antag inactive, D1 agonist inactive, D1 PAM inactive and D3 ag inactive.
For CCNCCNc1ccc(Cl)cc1[N+](=O)[O-] the results were D3 antag -74.7 and D3 ag inactive.
CC1(c2nc3ccccc3[nH]2)c2ccccc2C(=O)N1Cc1ccccc1 (centres undefined) was read as D3 antag -55 and D3 ag inactive.
For CCN1CCCC1CNC(=O)c1cc2c(OC)c(OC)c(OC)cc2[nH]1 (centres undefined) the results were D3 antag -61, D1 antag inactive, D1 agonist inactive, D1 PAM inactive and D3 ag inactive.
`CN(Cc1nccn1C)C(=O)c1ccc(OC2CCN(CCc3ccccc3)CC2)cc1` gave D3 antag inconclusive, D1 antag inactive, D1 agonist inactive, D1 PAM inactive and D3 ag inactive.
For COc1ccc(CCC(=O)NCCS(=O)(=O)N2CCN(c3ccccc3OC)CC2)cc1 the results were D3 antag inactive, D1 antag -33, D1 agonist inactive, D1 PAM inactive and D3 ag inactive.
CCOc1ccc(C(=O)NC2CC3CCCC(C2)N3Cc2ccccc2)cc1 (centres undefined) was read as D3 antag -54, D1 antag inactive, D1 agonist inactive, D1 PAM inactive and D3 ag inactive.
`CCc1nn2c(=O)c(S(=O)(=O)Nc3ccc(Br)cc3F)c(C)nc2s1` gave D1 antag inactive, D1 agonist inactive, D1 PAM inactive and D3 ag inactive.
Screening Cc1cccc(NC(=S)NNc2ncc(C(F)(F)F)cc2Cl)c1 returned D3 antag -63.7, D1 antag inactive, D1 agonist inactive, D1 PAM inactive and D3 ag inactive.
`CCOC(=O)CC(NC(=O)Cn1nnc(-c2ccccc2F)n1)c1ccc(OC)cc1` (centres undefined) gave D3 antag inactive, D1 antag inactive, D1 agonist inactive, D1 PAM inactive and D3 ag inactive.
`C=CC(=O)Oc1ccc(N2Cc3ccccc3C2=O)cc1` gave D3 antag -64 and D3 ag inactive.
Screening COCCn1c(C)cc(C(=O)COC(=O)c2ccc3ncsc3c2)c1C returned D3 antag -55, D1 antag inactive, D1 agonist inactive, D1 PAM inactive and D3 ag inactive.
Screening CCCOC(=O)c1c(NC(=O)/C=C/c2cnn(C)c2C)sc(C(=O)OC)c1C returned D3 antag -76.9, D1 antag inactive, D1 agonist inactive, D1 PAM inactive and D3 ag inactive.
CN(c1ccc(C(=O)NC2CCCCC2)cc1)S(=O)(=O)c1ccccc1 was read as D3 antag inactive and D3 ag inactive.
`Nc1nc(Nc2ccccc2F)sc1C(=O)c1ccccc1` gave D3 antag inactive, D1 antag inactive, D1 agonist 34, D1 PAM inactive and D3 ag inactive.
Screening COc1ccc(N/C(N)=N/c2nc(C)cc(=O)[nH]2)cc1 returned D3 antag inactive, D1 antag -37, D1 agonist inactive, D1 PAM inactive and D3 ag inactive.
Screening COc1ccccc1NS(=O)(=O)c1cc(C(=O)NCC(c2ccco2)N(C)C)ccc1C (centres undefined) returned D3 antag inconclusive, D1 antag inactive, D1 agonist inactive, D1 PAM inactive and D3 ag inactive.
Screening O=c1[nH]c(-c2ccccc2)ncc1OCc1ccccc1 returned D3 antag inactive and D3 ag inactive.
COc1ccccc1NC(=O)Cn1c(=O)n(Cc2ccc3c(c2)OCO3)c(=O)c2oc3ccccc3c21 was read as D1 antag inactive, D1 agonist inactive, D1 PAM inactive and D3 ag inactive.
For Cc1cccc(NC(=O)c2ncn3c2C(=O)N[C@H](C)C3)c1 the results were D3 antag inactive and D3 ag inactive.
Screening Cc1cc(SCC(=O)OCC(=O)NCc2ccc3c(c2)OCO3)c(C)cc1Br returned D3 antag inactive, D1 antag -38, D1 agonist inactive, D1 PAM inactive and D3 ag inactive.
For Cc1cc(Br)ccc1NC(=O)CN(C)C(=O)Cn1c(=O)cnc2ccccc21 the results were D3 antag inactive, D1 antag inactive, D1 agonist inactive, D1 PAM inactive and D3 ag inactive.
For O=c1oc2c(CN3CCCCC3)c(O)ccc2cc1-c1nc2ccccc2[nH]1 the results were D3 antag inactive, D1 antag inactive, D1 agonist 136.0, D1 PAM inactive and D3 ag inactive.
`OCCNCC(O)Cn1c2ccccc2c2ccccc21` (centres undefined) gave D3 antag inactive, D1 antag inactive, D1 agonist inactive, D1 PAM inactive and D3 ag inactive.
`CC(C)n1ncc2c(C(=O)Nc3ccccc3SCC(N)=O)cc(C3CC3)nc21` gave D3 antag inactive and D3 ag inactive.
For CS(=O)(=O)Nc1ccc2c(c1)[C@H]1C[C@H](CC(=O)NCc3ccccc3)O[C@H](CO)[C@H]1O2 the results were D3 antag inactive and D3 ag inactive.
For O=C(N[C@@H]1CCC(=O)N(CC[C@H](Sc2ccccc2)c2ccccc2)CC1)OCc1ccccc1 the results were D3 antag -92, D1 antag inactive, D1 agonist inactive, D1 PAM inactive and D3 ag inactive.
`COc1ccc(OC)c(NC(=O)CCc2nc(-c3ccc(C)cc3)no2)c1` gave D1 antag inactive, D1 agonist inactive, D1 PAM inactive and D3 ag inactive.
For CC(=O)c1c(C)[nH]c(C(=O)Nc2cccc(S(=O)(=O)N(C)c3ccccc3)c2)c1C the results were D3 antag inactive, D1 antag -44, D1 agonist inactive, D1 PAM inactive and D3 ag inactive.
For Cc1ccc(CC(=O)CCc2ccccc2)cc1 the results were D3 antag inactive, D1 antag inactive, D1 agonist inactive, D1 PAM inactive and D3 ag inactive.
For COc1ccc(S(=O)(=O)N(CC(=O)NCCSc2ccccc2)c2ccc(C)cc2)cc1 the results were D1 antag inactive, D1 agonist 32, D1 PAM inactive and D3 ag inactive.
`Cc1ccc2nc(-c3ccc(C#N)cc3)c(Cc3cccc(Cl)c3)n2c1` gave D3 antag -52.6 and D3 ag inactive.
O=C1CCCCN1CCCC(=O)N1CCCC(Nc2ccccc2)C1 (centres undefined) was read as D3 antag inactive, D1 antag -50.8, D1 agonist inactive, D1 PAM inactive and D3 ag inactive.
